Laboratory results reported in the supplement of paper PMC6897291.

System: RIVA
Test: growth inhibition by drug plus 177Lu-lilotomab satetraxetan (1 - RLU/untreated control) (fraction); higher = stronger inhibition
Details: 177Lu-lilotomab satetraxetan 0.5 ug/ml
Protocol: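 RIVA (RI-1) ABC-DLBCL cells were pretreated or not for 18 h with 0.5 ug/ml 177Lu-lilotomab satetraxetan (600 MBq/mg), washed and seeded (3000 cells/well) on 384-well plates pre-printed with the Selleck Cambridge Cancer Compound library. Viability was read by RealTime-Glo luminescence on days 3-6 after seeding. Effect = 1 - RLU/mean RLU of the 48 untreated no-drug control wells per plate; Bliss score = (M-E)/(1-Fa).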

Row | SMILES | growth inhibition by drug plus 177Lu-lilotomab satetraxetan (10 nM, time (day): 3) | growth inhibition by drug plus 177Lu-lilotomab satetraxetan (10 nM, time (day): 4) | growth inhibition by drug plus 177Lu-lilotomab satetraxetan (10 nM, time (day): 5) | growth inhibition by drug plus 177Lu-lilotomab satetraxetan (10 nM, time (day): 6) | growth inhibition by drug plus 177Lu-lilotomab satetraxetan (100 nM, time (day): 3) | growth inhibition by drug plus 177Lu-lilotomab satetraxetan (100 nM, time (day): 4) | growth inhibition by drug plus 177Lu-lilotomab satetraxetan (100 nM, time (day): 5) | growth inhibition by drug plus 177Lu-lilotomab satetraxetan (100 nM, time (day): 6)
1 | Cn1cc(C2=C(c3ccc(Cl)cc3Cl)C(=O)NC2=O)c2ccccc21 | 0.449 | 0.533 | 0.546 | 0.555 | 0.465 | 0.512 | 0.502 | 0.492
2 | CN(Cc1cnc2nc(N)nc(N)c2n1)c1ccc(C(=O)N[C@@H](CCC(=O)O)C(=O)O)cc1 [Abitrexate (Methotrexate)] | 0.364 | 0.489 | 0.508 | 0.521 | 0.452 | 0.49 | 0.483 | 0.457
3 | COc1ccc(COc2cc3oc(=O)c4cc(C(C)O)ccc4c3cc2OC)cc1 (stereo not given) [Palomid 529] | 0.337 | 0.478 | 0.494 | 0.503 | 0.321 | 0.445 | 0.454 | 0.453
4 | COc1cc(Nc2c(C#N)cnc3cc(OCCCN4CCN(C)CC4)c(OC)cc23)c(Cl)cc1Cl [Bosutinib (SKI-606)] | 0.588 | 0.626 | 0.647 | 0.638 | 0.263 | 0.36 | 0.378 | 0.403
5 | CN(N=O)C(=O)N[C@@H](C=O)[C@@H](O)[C@H](O)[C@H](O)CO [Streptozotocin (Zanosar)] | 0.377 | 0.504 | 0.521 | 0.516 | 0.38 | 0.458 | 0.481 | 0.445
